Measurements published in ChEMBL document CHEMBL1961873, “Compounds: GSK PKIS; Assays: Nanosyn kinase panel” (2012).

Legend:
[1] = target: Death-associated protein kinase 1 (Homo sapiens) (UniProt P53355); conditions: at 1 µM;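 also: each value is a mean inhibition figure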
[2] = target: T1, Serine/threonine-protein kinase DCLK2 (Homo sapiens) (UniProt Q8N568); conditions: at 0.1 µM
T1 sequence (whole entry): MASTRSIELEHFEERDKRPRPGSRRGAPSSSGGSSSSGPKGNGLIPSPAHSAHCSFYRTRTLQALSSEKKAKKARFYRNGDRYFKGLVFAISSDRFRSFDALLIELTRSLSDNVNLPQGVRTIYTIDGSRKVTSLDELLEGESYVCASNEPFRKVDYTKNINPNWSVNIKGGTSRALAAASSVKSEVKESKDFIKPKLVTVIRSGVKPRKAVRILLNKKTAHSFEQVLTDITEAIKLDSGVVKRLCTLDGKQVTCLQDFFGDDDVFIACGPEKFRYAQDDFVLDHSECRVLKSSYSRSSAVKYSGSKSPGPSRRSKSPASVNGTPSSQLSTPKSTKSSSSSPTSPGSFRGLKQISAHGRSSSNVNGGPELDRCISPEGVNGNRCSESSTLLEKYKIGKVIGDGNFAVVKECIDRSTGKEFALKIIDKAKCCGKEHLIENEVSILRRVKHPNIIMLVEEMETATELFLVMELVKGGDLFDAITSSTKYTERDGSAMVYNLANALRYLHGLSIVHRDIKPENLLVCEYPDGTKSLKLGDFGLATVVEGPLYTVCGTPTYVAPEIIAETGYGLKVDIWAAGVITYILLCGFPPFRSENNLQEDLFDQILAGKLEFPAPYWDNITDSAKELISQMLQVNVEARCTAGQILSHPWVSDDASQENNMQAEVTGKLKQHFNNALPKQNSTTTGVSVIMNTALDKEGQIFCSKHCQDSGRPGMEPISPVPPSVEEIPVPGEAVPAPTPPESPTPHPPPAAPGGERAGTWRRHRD

[3] = target: T1, Serine/threonine-protein kinase DCLK2 (Homo sapiens); conditions: at 1 µM
[4] = target: MAP kinase-activated protein kinase 2 (Homo sapiens) (UniProt P49137); conditions: at 0.1 µM
[5] = target: MAP kinase-activated protein kinase 2 (Homo sapiens) (UniProt P49137); conditions: at 1 µM
[6] = target: MAP kinase-activated protein kinase 3 (Homo sapiens) (UniProt Q16644); conditions: at 0.1 µM
Sequence of MAP kinase-activated protein kinase 3 (Homo sapiens) (Q16644 whole entry, looked up): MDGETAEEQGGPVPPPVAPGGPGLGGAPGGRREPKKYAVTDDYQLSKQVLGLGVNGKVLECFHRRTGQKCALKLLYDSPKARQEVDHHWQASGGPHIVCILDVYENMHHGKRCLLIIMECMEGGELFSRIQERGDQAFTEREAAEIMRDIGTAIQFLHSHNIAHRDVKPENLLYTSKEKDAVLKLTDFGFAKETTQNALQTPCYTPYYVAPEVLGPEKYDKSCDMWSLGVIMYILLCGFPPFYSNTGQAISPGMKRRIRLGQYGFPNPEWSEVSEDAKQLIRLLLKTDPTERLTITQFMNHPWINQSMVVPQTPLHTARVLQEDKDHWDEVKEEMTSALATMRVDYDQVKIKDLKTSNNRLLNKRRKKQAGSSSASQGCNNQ

[7] = target: MAP kinase-activated protein kinase 3 (Homo sapiens) (UniProt Q16644); conditions: at 1 µM
[8] = target: Serine/threonine-protein kinase MARK1 (Homo sapiens) (UniProt Q9P0L2); conditions: at 0.1 µM
[9] = target: Serine/threonine-protein kinase MARK1 (Homo sapiens) (UniProt Q9P0L2); conditions: at 1 µM
[10] = target: MAP/microtubule affinity-regulating kinase 3 (Homo sapiens) (UniProt P27448); conditions: at 0.1 µM
Sequence of MAP/microtubule affinity-regulating kinase 3 (Homo sapiens) (P27448 whole entry, looked up): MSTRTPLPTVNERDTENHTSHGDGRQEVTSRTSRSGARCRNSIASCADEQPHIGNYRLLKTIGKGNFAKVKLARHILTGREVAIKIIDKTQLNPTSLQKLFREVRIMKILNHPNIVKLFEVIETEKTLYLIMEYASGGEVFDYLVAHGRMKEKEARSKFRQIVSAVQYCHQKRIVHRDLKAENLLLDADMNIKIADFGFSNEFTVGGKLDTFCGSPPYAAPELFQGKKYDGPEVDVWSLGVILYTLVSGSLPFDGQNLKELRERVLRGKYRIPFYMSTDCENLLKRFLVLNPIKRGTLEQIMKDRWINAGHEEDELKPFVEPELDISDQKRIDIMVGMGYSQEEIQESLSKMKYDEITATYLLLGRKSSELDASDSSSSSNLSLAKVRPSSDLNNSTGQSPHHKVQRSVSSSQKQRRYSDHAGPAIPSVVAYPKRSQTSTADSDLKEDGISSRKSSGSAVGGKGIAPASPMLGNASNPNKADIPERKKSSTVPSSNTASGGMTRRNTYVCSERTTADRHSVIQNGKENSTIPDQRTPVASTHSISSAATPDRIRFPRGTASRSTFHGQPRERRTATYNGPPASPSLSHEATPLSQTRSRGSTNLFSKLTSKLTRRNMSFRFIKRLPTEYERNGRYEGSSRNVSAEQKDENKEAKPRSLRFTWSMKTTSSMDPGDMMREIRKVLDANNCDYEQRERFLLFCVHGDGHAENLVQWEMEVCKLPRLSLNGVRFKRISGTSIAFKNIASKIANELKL

[11] = target: MAP/microtubule affinity-regulating kinase 3 (Homo sapiens) (UniProt P27448); conditions: at 1 µM
[12] = target: T2, MAP/microtubule affinity-regulating kinase 4 (Homo sapiens) (UniProt Q96L34); conditions: at 0.1 µM
T2 sequence (whole entry): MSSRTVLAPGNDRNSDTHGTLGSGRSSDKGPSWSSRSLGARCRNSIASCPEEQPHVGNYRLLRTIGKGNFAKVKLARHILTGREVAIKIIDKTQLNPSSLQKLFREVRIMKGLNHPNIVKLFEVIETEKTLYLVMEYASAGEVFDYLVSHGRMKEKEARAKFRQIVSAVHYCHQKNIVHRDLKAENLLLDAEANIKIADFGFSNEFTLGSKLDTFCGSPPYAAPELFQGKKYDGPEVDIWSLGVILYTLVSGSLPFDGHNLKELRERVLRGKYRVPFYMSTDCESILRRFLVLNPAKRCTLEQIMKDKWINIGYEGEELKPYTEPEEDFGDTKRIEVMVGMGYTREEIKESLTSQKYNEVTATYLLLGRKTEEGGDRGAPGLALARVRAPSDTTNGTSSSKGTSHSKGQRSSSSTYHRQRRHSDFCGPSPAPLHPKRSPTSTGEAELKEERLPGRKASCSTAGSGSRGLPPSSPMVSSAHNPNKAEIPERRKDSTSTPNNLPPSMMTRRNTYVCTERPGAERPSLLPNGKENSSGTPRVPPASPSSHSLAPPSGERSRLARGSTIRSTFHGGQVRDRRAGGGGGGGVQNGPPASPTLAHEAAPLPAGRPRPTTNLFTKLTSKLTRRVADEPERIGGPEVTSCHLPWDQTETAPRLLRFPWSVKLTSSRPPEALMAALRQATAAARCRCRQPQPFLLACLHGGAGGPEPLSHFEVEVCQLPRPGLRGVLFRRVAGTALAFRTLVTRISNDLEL

[13] = target: T2, MAP/microtubule affinity-regulating kinase 4 (Homo sapiens); conditions: at 1 µM
[14] = target: Maternal embryonic leucine zipper kinase (Homo sapiens) (UniProt Q14680); conditions: at 0.1 µM
Sequence of Maternal embryonic leucine zipper kinase (Homo sapiens) (Q14680 whole entry, looked up): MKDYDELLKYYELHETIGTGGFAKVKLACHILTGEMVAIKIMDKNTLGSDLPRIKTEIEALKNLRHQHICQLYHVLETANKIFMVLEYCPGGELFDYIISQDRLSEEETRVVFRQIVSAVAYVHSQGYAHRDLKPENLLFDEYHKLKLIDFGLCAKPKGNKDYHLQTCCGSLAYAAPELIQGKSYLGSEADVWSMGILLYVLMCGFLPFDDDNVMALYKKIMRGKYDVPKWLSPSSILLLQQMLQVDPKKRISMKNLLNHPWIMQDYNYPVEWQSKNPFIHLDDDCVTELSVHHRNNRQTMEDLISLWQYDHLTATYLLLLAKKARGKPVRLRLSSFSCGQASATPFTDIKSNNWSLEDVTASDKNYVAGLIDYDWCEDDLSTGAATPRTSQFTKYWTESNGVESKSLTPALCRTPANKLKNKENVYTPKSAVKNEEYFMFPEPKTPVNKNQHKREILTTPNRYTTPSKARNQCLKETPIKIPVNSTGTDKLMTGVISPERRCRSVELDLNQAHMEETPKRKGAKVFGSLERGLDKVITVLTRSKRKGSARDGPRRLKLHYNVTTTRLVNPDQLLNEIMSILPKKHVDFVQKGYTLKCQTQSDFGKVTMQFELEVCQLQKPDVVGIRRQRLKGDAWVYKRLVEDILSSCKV

[15] = target: Maternal embryonic leucine zipper kinase (Homo sapiens) (UniProt Q14680); conditions: at 1 µM
[16] = target: MAP kinase-interacting serine/threonine-protein kinase 1 (Homo sapiens) (UniProt Q9BUB5); conditions: at 0.1 µM
Sequence of MAP kinase-interacting serine/threonine-protein kinase 1 (Homo sapiens) (Q9BUB5 whole entry, looked up): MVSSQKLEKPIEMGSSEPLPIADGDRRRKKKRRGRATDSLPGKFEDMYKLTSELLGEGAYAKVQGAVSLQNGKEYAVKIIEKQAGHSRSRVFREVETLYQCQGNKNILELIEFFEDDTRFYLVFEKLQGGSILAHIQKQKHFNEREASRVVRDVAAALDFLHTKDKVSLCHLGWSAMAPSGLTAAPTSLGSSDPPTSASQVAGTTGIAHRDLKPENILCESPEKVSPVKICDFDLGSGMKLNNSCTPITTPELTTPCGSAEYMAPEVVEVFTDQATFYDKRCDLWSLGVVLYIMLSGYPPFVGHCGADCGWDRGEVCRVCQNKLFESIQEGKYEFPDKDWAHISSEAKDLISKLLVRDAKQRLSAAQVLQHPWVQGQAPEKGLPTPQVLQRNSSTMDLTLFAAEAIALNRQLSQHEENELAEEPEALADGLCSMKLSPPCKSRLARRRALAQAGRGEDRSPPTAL

[17] = target: MAP kinase-interacting serine/threonine-protein kinase 1 (Homo sapiens) (UniProt Q9BUB5); conditions: at 1 µM
[18] = target: MAP kinase-interacting serine/threonine-protein kinase 2 (Homo sapiens) (UniProt Q9HBH9); conditions: at 0.1 µM
Sequence of MAP kinase-interacting serine/threonine-protein kinase 2 (Homo sapiens) (Q9HBH9 whole entry, looked up): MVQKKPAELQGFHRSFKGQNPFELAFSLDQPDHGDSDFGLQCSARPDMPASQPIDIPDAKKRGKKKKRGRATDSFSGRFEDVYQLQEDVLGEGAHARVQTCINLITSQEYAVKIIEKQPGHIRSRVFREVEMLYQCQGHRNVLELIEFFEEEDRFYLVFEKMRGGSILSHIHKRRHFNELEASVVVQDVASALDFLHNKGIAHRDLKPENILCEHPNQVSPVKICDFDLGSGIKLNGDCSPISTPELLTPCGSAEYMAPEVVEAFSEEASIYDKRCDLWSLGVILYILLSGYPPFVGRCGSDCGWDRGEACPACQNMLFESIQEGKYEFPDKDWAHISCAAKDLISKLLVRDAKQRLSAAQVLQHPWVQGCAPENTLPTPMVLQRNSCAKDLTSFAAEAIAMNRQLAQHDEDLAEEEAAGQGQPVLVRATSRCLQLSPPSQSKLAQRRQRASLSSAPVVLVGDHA

[19] = target: MAP kinase-interacting serine/threonine-protein kinase 2 (Homo sapiens) (UniProt Q9HBH9); conditions: at 1 µM
[20] = target: Serine/threonine-protein kinase MARK2 (Homo sapiens) (UniProt Q7KZI7); conditions: at 0.1 µM;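 also: mean percent inhibition of PAR-1Balpha kinase activity, reported from the GSK PKIS screen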
Sequence of Serine/threonine-protein kinase MARK2 (Homo sapiens) (Q7KZI7 whole entry): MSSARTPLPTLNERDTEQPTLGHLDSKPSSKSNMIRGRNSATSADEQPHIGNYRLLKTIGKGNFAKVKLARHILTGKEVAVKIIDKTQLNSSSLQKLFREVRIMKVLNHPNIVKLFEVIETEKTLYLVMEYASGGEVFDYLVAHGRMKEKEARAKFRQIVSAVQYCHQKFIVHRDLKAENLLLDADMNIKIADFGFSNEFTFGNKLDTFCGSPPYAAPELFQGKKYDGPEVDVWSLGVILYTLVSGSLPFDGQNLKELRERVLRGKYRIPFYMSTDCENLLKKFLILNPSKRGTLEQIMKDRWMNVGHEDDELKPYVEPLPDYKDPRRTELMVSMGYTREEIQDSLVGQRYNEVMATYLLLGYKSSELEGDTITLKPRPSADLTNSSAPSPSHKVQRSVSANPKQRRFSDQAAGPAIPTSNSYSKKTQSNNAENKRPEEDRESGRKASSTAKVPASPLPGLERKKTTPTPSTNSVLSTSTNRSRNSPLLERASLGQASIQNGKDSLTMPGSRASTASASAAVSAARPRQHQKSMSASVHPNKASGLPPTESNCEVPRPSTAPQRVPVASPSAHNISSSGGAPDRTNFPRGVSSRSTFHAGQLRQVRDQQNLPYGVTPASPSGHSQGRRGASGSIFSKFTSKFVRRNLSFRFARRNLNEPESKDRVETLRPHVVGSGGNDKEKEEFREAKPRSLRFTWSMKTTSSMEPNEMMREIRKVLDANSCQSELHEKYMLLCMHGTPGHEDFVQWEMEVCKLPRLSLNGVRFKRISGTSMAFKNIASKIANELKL

Sequence of Death-associated protein kinase 1 (Homo sapiens) (P53355 whole entry, looked up): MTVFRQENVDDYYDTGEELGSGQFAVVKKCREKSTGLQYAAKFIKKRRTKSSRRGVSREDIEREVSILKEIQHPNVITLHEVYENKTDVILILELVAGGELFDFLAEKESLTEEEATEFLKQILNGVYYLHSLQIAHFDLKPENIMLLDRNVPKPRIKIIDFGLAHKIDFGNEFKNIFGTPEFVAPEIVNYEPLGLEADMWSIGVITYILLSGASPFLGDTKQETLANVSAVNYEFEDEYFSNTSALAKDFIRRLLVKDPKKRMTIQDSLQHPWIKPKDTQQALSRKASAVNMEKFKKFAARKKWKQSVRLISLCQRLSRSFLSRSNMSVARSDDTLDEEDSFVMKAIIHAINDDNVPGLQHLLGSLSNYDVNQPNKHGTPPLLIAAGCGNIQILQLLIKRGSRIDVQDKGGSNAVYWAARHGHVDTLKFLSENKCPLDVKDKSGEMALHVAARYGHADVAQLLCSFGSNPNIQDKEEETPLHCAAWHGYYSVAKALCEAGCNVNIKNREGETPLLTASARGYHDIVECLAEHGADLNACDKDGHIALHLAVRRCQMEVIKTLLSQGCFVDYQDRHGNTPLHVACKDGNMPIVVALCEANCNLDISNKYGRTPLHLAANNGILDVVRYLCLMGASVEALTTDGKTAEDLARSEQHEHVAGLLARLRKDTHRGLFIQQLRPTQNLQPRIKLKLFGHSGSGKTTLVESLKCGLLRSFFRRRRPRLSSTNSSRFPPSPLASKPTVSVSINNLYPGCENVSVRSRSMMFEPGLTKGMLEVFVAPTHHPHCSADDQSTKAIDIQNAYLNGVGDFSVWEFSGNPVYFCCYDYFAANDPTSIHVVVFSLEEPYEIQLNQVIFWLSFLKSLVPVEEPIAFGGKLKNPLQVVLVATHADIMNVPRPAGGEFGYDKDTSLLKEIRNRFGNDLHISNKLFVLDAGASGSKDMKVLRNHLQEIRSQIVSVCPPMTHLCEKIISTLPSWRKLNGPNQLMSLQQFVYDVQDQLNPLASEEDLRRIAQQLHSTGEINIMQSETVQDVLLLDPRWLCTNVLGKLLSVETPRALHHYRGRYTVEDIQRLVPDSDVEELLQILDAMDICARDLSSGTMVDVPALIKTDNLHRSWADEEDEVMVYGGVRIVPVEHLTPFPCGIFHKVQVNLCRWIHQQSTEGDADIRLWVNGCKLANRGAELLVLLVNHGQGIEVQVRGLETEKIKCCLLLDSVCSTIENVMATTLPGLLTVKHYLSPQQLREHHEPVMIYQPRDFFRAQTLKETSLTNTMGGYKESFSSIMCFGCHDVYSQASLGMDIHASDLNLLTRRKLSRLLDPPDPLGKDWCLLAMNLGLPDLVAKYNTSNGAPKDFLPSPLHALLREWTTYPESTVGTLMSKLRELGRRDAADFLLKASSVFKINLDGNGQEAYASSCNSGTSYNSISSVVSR

Compound	inhibition [1]	inhibition [2]	inhibition [3]	inhibition [4]	inhibition [5]	inhibition [6]	inhibition [7]	inhibition [8]	inhibition [9]	inhibition [10]	inhibition [11]	inhibition [12]	inhibition [13]	inhibition [14]	inhibition [15]	inhibition [16]	inhibition [17]	inhibition [18]	inhibition [19]	inhibition [20]
O=C(Nc1n[nH]c2cc(-c3cc(F)ccc3F)ccc12)C1CC1	-0.43%	1.87%	0.55%	1.65%	1.03%	3.84%	3.99%	2.47%	5.89%	2.76%	-0.14%	2.5%	5.44%	2.11%	5.13%	3.39%	12.6%	1.25%	2.16%	-1.51%
COc1ccc2cc(-c3c(-c4ccncc4)nc(-c4ccc(S(C)(=O)=O)cc4C)n3C)ccc2c1	-3.68%	0.26%	-1.72%	-0.32%	-1.32%	-1.15%	1.63%	3.38%	4.84%	1.58%	2.48%	2.52%	1.32%	6.13%	9.41%	2.6%	6.69%	1.75%	3.34%	0.73%
COc1cc(Nc2ncc(-c3ccccc3)o2)cc(OC)c1OC	1.28%	-1.54%	1.6%	-1.14%	-0.59%	-1.98%	-2.22%	2.34%	15.6%	2.51%	22.1%	2.46%	13.4%	-0.49%	5.74%	4.6%	30.4%	1.26%	24.2%	2.94%
Cc1ccc(C(=O)NC(C)C)cc1-c1ccc(C(=O)NCC2CC2)cc1	-2.3%	-3.07%	-1.07%	-1.44%	-1.8%	0.42%	9.15%	0.27%	0.65%	0.19%	-0.42%	1.15%	0.5%	-2.85%	-2.99%	-1.07%	-0.97%	-0.04%	1.12%	0.38%
Fc1ccc(-c2ncn(C3CCNCC3)c2-c2ccnc(Oc3ccc(F)c(F)c3)n2)cc1	2.08%	-3.27%	-1.37%	1.11%	0.66%	18.5%	31.3%	2.93%	4.99%	3.47%	12.2%	3.57%	4.5%	7.73%	7.03%	2.05%	3.06%	1.28%	1.04%	-0.25%
CN(C)CCOc1ccc(-c2cc(-c3ccc4c(c3)CCC4=NO)c(-c3ccncc3)o2)cc1	-1.18%	-2.52%	-1.37%	-1.35%	-1.61%	-1.27%	-1.84%	-2.08%	1.81%	-5.74%	-0.6%	-0.26%	0.68%	-1.71%	-1.71%	1.14%	5.12%	0.16%	2.71%	-1.72%
COc1ccc2ncn(-c3cc(O[C@H](C)c4ccccc4Cl)c(C(N)=O)s3)c2c1	1.29%	-3.36%	-2.8%	1.56%	1.62%	3.18%	2.49%	3.24%	2.92%	3.81%	3.11%	2.49%	2.42%	7.14%	6.08%	1.84%	2.25%	0.29%	2.7%	-0.63%
NC(=O)c1ccc(Oc2nccc(-c3c(-c4ccc(F)cc4)ncn3C3CCNCC3)n2)cc1	-3.98%	0.57%	1.94%	0.01%	1.79%	17.6%	30.8%	2.78%	4.16%	3.42%	6.64%	1.51%	2.24%	7.28%	11.6%	3.92%	4.27%	3.56%	4.79%	2.73%
NS(=O)(=O)c1ccc(N/N=C2\C(=O)Nc3ccc(-c4cnco4)cc32)cc1	-3.71%	-5.27%	-2.47%	-0.59%	0.18%	-0.18%	-0.48%	2.3%	15.6%	2.61%	17.4%	4.35%	26.1%	5.8%	32.9%	1.41%	7.87%	2.14%	8.88%	1.73%
Fc1ccc(-c2ncn(C3CCNCC3)c2-c2ccnc(Oc3ccc4c(c3)OCO4)n2)cc1	-4.62%	2.01%	2.26%	0%	-0.67%	29.6%	31.2%	2.98%	5.01%	3.59%	5.12%	2.61%	3.33%	6.04%	6.41%	4.52%	7.62%	1.84%	6.88%	0.67%
CN(c1ccc(NC(=O)Nc2c(Cl)cccc2Cl)cc1)c1ccnc(Nc2cccc(CS(C)(=O)=O)c2)n1	4.43%	3.64%	4.12%	0.46%	1.08%	0.42%	0.31%	3.52%	10.8%	2.64%	13.3%	2.82%	12.8%	3.73%	3.32%	10.2%	27.9%	20.4%	45.6%	-0.82%
